Source: PubChem BioAssay AID652010 (The Scripps Research Institute Molecular Screening Center, 2013)
Screen size: about 370,000 compounds; about 4,100 (1.1%) were called active.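 How the source made its calls: active means inhibition above the mean over all tested compounds plus 3 SD (cut at about 3.6% in these data); inactive means the rest.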 The list comes from a sample in which actives are over-represented; it also holds similar structures and randomly drawn compounds.

Experiment: DAX1 (NR0B1) inhibitors on StAR promoter, primary screen, cell-based, luminescence, SF-1 (NR5A1), full-length DAX-1 (AID 652010);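 further: 0% = DAX-1 cells with DMSO and 100% = cells lacking DAX-1 with DMSO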
Details: HEK293T StAR-luciferase reporter, SF-1/DAX-1 repression relief; at 6.8 µM; stronger effect = higher value

Structure (SMILES)	inhibition
COc1ccc(C(=O)COC(=O)c2nn(C)c(=O)c3ccccc23)c(OC)c1	1.33% (inactive)
CCN(CC(=O)Nc1ccc(C)c(S(=O)(=O)N(C)C)c1)Cc1ccccc1	0.23% (inactive)
O=C(NC(=S)Nc1ccc(Br)cc1F)C1CCCCC1	3.34% (inactive)
CC(c1c[nH]c2ccccc12)c1c(-c2ccccc2)n(C)c2ccccc12 (configuration not stated)	-0.37% (inactive)
N#CCC[C@H]1CC[C@]2(CCCN(Cc3ccc(Cl)cc3)C2)O1	0.06% (inactive)
COc1ccc(CCNC(=O)COC(=O)Cc2ccccc2F)cc1	5.57% (active)
O=C(Nc1ccc([N+](=O)[O-])cc1)OCCc1ccccn1	-0.01% (inactive)
CCc1c(-c2ccccc2OC)ncn1CCc1ccccc1OC	-2.14% (inactive)
Clc1ccc(-c2cc(C3CCNCC3)[nH]n2)c(Cl)c1	-0.17% (inactive)
COc1cccc(NS(=O)(=O)c2ccc(-c3coc(C)n3)cc2)c1	-0.43% (inactive)
CN1C[C@]2(C=C3CCCCC3n3c(=O)n(-c4ccccc4)c(=O)n32)N=C1NC(=O)c1ccccc1 (some centres not stated)	-0.17% (inactive)
O=C(Nc1ccc2c(c1)CCC2)c1ccc(Br)s1	11.2% (active)
O=C(CSc1nnc(-c2ccco2)o1)NCC(=O)c1ccccc1	1.51% (inactive)
Cc1ccc(C)c(NC(=O)CCS(=O)(=O)c2ccccc2)c1	0.88% (inactive)
O=C(CSc1nc2sc3c(c2c(=O)n1-c1ccccc1)CCCC3)NN=Cc1ccc(OCc2ccccc2)cc1	0.1% (inactive)
COc1cc(/C=N/O)ccc1OCc1ccc([N+](=O)[O-])cc1	4.6% (active)
CN(Cc1ccccc1Cl)C(=O)C1CCC(=O)N(CCc2cccc(F)c2)C1 (configuration not stated)	0.69% (inactive)
COC(=O)C1CN(CC(C)C)CCS(=O)(=O)N1Cc1ccc(F)cc1 (configuration not stated)	-0.94% (inactive)
Cc1ccc(-c2nc(C3CCCN(S(=O)(=O)c4ccc(Br)s4)C3)no2)cc1 (configuration not stated)	0.62% (inactive)
CC(C)(C)NS(=O)(=O)NC(=O)C1=C(N2CCCC2)COC1=O	0.57% (inactive)
O=c1c2c(nc3n1CCCCC3)sc1c(O)cccc12	4.81% (active)

Structure (SMILES)	inhibition
Cc1[nH]nc(-c2ccc(OCc3cnn(-c4ccccc4)c3)cc2O)c1Oc1ccc(Cl)cc1	-0.45% (inactive)
CC(C)(C)c1cnnn1-c1ccc([N+](=O)[O-])cc1	0.31% (inactive)
Cc1csc(SCC(=O)Nc2sccc2C#N)n1	10.3% (active)
COc1cccc(NC(=O)C/C(C)=N/NC(=O)C2CCCCC2)c1	-0.19% (inactive)
O=C(NCCc1csc(-c2ccccc2)n1)c1ccccc1F	-1.18% (inactive)
O=C(O)C1CCCN1S(=O)(=O)c1ccc(Br)cc1 (configuration not stated)	0.15% (inactive)
Cn1c(SCC(=O)Nc2cccc(NC(=O)c3cccs3)c2)nnc1-c1ccncc1	-0.42% (inactive)
C=CCn1c(SCC(=O)/C(C#N)=C(\C)N)nc2sc(C)c(C)c2c1=O	-0.39% (inactive)
COc1ccc(CN(CCN2CCOCC2)C(=O)c2ccc(C)cc2)cc1OC	1.29% (inactive)
O=C(Nc1ccc(F)cc1)c1cc2c(s1)CCCC2	2.02% (inactive)
CC(NC(=O)COC(=O)c1ccc2ccccc2n1)c1ccccc1 (configuration not stated)	0.44% (inactive)
CC(C)(O)C#Cc1ccc(CNC[C@H]2O[C@@H](n3cnc4c(=O)[nH]c(N)nc43)[C@H](O)[C@@H]2O)s1	5.95% (active)
C[C@H]1[C@H](c2ccccc2)Oc2cc(Br)ccc2S(=O)(=O)N1Cc1cccc(F)c1	-0.98% (inactive)
O=C(NCC1CCCO1)c1ccc(S(=O)(=O)Nc2ccc(F)cc2)cc1 (configuration not stated)	0.67% (inactive)
COc1ccc(C2CC=C(C(=O)O)C(c3ccccc3F)N2S(=O)(=O)c2ccc(C)cc2)cc1OC (configuration not stated)	0.7% (inactive)
CCOC(=O)[C@]12CCCCC/C=C\1N(Cc1ccc(OC)cc1)C(=O)[C@H]2CC(=O)NCCCN1CCCC1=O	0.28% (inactive)
CN(C)CC(=O)N[C@@H]1C[C@@H]2O[C@H](CO)CC[C@@H]2O[C@@H]1CCc1ccc(C#Cc2ccccc2)cc1	-1.24% (inactive)
Cc1ccc(NS(=O)(=O)c2cc3c(cc2Br)NC(=O)CO3)cc1C	-2.1% (inactive)
O=C(C1CCCN1S(=O)(=O)c1ccccc1)N1CCc2ccccc2C1 (configuration not stated)	-0.56% (inactive)
CC(OC(=O)CNC(=O)c1ccco1)C(=O)Nc1ccc(Cl)cn1 (configuration not stated)	-0.16% (inactive)
Cc1ccc(-c2nc3c(C)cc(Br)cn3c2Cc2ccccc2)cc1	-0.26% (inactive)

Structure (SMILES)	inhibition
COc1cccc(/C=C2\CC3(OC(C)=O)CCCN2C3)c1 (configuration not stated)	1.86% (inactive)
Cc1ccc(-c2nc(-c3cccnc3)sc2CC(=O)Nc2ccc(C)c(Cl)c2)cc1	-0.1% (inactive)
O=C(NC1CCCCN(Cc2cccc(C(F)(F)F)c2)C1=O)c1ccccc1I (configuration not stated)	-0.84% (inactive)
CC1(C)NC(=O)N(CC(=O)N2CCN(S(=O)(=O)c3ccccc3F)CC2)C1=O	-1% (inactive)
O=[N+]([O-])c1ccc2c(c1)C(O)n1nc(-c3ccccc3)nc1S2 (configuration not stated)	-0.33% (inactive)
O=S(=O)(NCC1CCCO1)c1ccc2ccccc2c1 (configuration not stated)	-0.46% (inactive)
O=C(c1cc2sccc2n1Cc1ccc(F)cc1)N1CCc2ccccc21	-0.14% (inactive)
COc1ccccc1C(=O)NC1CCCCN(C(C)C)C1=O (configuration not stated)	-0.1% (inactive)
CCOc1ccc(-n2c(SCC(=O)Nc3cc(C)c(NC(=O)c4ccccc4)cc3OC)nnc2-c2cccs2)cc1	-3.08% (inactive)
C[C@@H]1ON(C)[C@H]2C[C@H]3c4[nH]c5cccc(-c6ccc7c(c6)OCO7)c5c4CCN3C[C@@H]12	0.45% (inactive)
CC(=O)N1C[C@@H](CO)[C@@H](N(C)C(=O)C(C)(C)C)C[C@H]1c1ccccc1Br	0.98% (inactive)
Cc1cccc(NC(=O)C(C)N2C(=O)C3C4CC(C(Br)C4Br)C3C2=O)c1 (configuration not stated)	-0.17% (inactive)
Cn1c(SCC(=O)NC2CCCCC2)nnc1-c1cc2ccccc2o1	-0.14% (inactive)
C=CCN=C1NC(c2ccccc2)C(C(=O)OC)=C(C)N1Cc1ccc(C(F)(F)F)cc1 (configuration not stated)	-0.62% (inactive)
Cc1cc(NC(=O)COn2nnc3ccccc32)no1	0.82% (inactive)
Cc1ccc(NC(=S)NNC(=O)CSc2nnc(SCc3ccccc3Cl)s2)cc1	-0.55% (inactive)
CC(C)N(Cc1nnc(-c2ccc(Cl)cc2)o1)C(=O)C1=COCCO1	-1.6% (inactive)
CCCCNC(=O)C[C@H]1C(=O)N(Cc2ccc(OC)cc2)C2=CCCC[C@@]21C(=O)OCC	-0.74% (inactive)
O=C(Nc1ccccc1C(=O)N1CCOCC1)c1ccc(Cl)cc1	-0.37% (inactive)
C=CCN1[C@@H](Cc2ccccc2)COc2cccc(N3CCSCC3)c2S1(=O)=O	0.68% (inactive)
CCOc1ccc2cc(C#N)c(SCC(=O)OC)nc2c1	3.71% (active)

Structure (SMILES)	inhibition
COC(=O)c1cccc(Cn2ccc3ccc(-c4ccc5ccn(C(=O)C6CCCCC6)c5c4)cc32)c1	0.41% (inactive)
Nc1ccc2nn(-c3ccc(Cl)cc3)nc2c1	4.89% (active)
O=C(COC(=O)c1ccc2ncsc2c1)Nc1ccc(Cl)cc1	-0.21% (inactive)
CC(C)(C)OC(=O)NCc1cc(F)ccc1/C=C/S(=O)(=O)NCCc1ccccc1	-0.93% (inactive)
COc1ccc(C#CCNCc2ccc(OC)cc2OC)cc1	-1.39% (inactive)
Cc1ccc(C(=O)NN(CCC#N)C2=NS(=O)(=O)c3ccccc32)cc1	0.06% (inactive)
COC(=O)Nc1nc2ccc(C(=O)C3CC3)cc2[nH]1	7.48% (active)
COC(=O)[C@]12C[C@H](CC(=O)NCc3ccccc3)C(=O)N(CCC3=CCCCC3)C1=C[C@H](C(C)(C)C)O[C@@H]2C	-0.82% (inactive)
CCCOc1ccc(-c2c(C(=O)N/N=C/c3ccco3)nnn2-c2nonc2N)cc1	-0.59% (inactive)
O=C(Nc1ncccc1O)c1ccc(S(=O)(=O)N2CCCCCC2)cc1	6.81% (active)
CC1CCN(C(=O)c2ccc3c(=O)n4c(nc3c2)CCCCC4)CC1	-0.43% (inactive)
O=C(NN=Cc1ccccc1)c1ccccc1	3.83% (active)
CN1CCN(C(=O)c2ccc(-c3ccc(Br)cc3)o2)CC1	4.56% (active)
CCN(CC)CCN(C(=O)c1ccc(N2C(=O)CCC2=O)cc1)c1nc2cc3c(cc2s1)OCO3	1.06% (inactive)
C=CCOC/C=C/C#CCN(CC=C)Cc1ccc(OC)cc1OC	-0.5% (inactive)
CN(CC(=O)Nc1cccc(F)c1)C(=O)C1CC(=O)N(CCc2ccccc2)C1 (configuration not stated)	4.19% (active)
Cc1cc(OCc2cc(C(=O)NCc3cc(C(C)C)no3)no2)cc(C)c1Cl	7.8% (active)
O=C(NCC1COc2ccccc2O1)c1ccc(NC(=O)c2cc(F)ccc2F)cc1 (configuration not stated)	-1.54% (inactive)
COc1ccc(/C=C/C(=O)Nc2ccc(C34CC5CC(CC(O)(C5)C3)C4)cc2)cc1OC	8.95% (active)
